Experimental data: the antibiotic and cytotoxicity screens of Wong et al. (2023)
Screen size: about 39,000 compounds; about 500 (1.3%) were called active. What follows is part of a selection rich in actives, with near analogues and random picks from the rest.

Tested on: S. aureus RN4220
Experiment: growth inhibition call (relative growth <= 0.2)
Conditions: 50 µM

Growth inhibition call, inactive:
N[C@@H]1CN(c2c(F)cc3c(=O)c(C(=O)O)cn([C@@H]4C[C@@H]4F)c3c2Cl)CC12CC2, COc1ccc(CN(C)C[C@@H]2Oc3c(NC(=O)c4ccc(-c5nccs5)cc4)cccc3C(=O)N([C@@H](C)CO)C[C@H]2C)cc1, Cc1noc(C)c1S(=O)(=O)Nc1ccc2c(c1)C(=O)N([C@@H](C)CO)C[C@H](C)[C@H](CN(C)Cc1ccccc1)OCCCC[C@@H](C)O2, O=C(NO)c1cccc(C(=O)N/N=C/c2cc(I)cc(I)c2O)c1, C[C@H]1CN([C@@H](C)CO)C(=O)c2cccc(NC(=O)c3cnccn3)c2O[C@H]1CN(C)Cc1ccc(C(=O)O)cc1, C[C@@H]1CN([C@@H](C)CO)S(=O)(=O)c2ccc(Br)cc2O[C@H]1CN(C)S(=O)(=O)c1ccc(F)cc1, Cc1nnc(NCCc2ccccc2)n(N)c1=O, C[C@H](O)C#Cc1cnc2c(c1)C(=O)N([C@@H](C)CO)C[C@@H](C)[C@H](CN(C)Cc1cncnc1)O2, C[C@H](CO)N1C[C@H](C)[C@@H](CN(C)Cc2ccccc2)Oc2ccc(NC(=O)Nc3ccc(C(F)(F)F)cc3)cc2C1=O, CO[C@H]1CN(C)C(=O)c2cc(NS(=O)(=O)CC(F)(F)F)ccc2OC[C@@H](C)N(C(=O)NC(C)C)C[C@H]1C, CC(=O)N(C)C[C@@H]1Oc2ncc(C#CC(C)(C)O)cc2C(=O)N([C@@H](C)CO)C[C@@H]1C, C[C@H](CO)N1C[C@H](C)[C@H](CN(C)S(=O)(=O)c2ccc(Oc3ccccc3)cc2)OCc2cnnn2CCCC1=O, C[C@@H]1CCCCO[C@@H](CN(C)C(=O)c2ccncc2)[C@H](C)CN([C@H](C)CO)C(=O)c2cc(NC(=O)C3CCCCC3)ccc2O1, C=CCNC(=O)[C@H]1[C@@H]2C(=O)O[C@@H](c3ccccc3)[C@@H](c3ccccc3)N2[C@@H](c2ccc(O)cc2)[C@]12C(=O)Nc1ccc(C#CC3=CCCCC3)cc12, Cc1noc(C)c1NC(=O)N(C)C[C@H]1OCCCC[C@@H](C)Oc2ccc(NC(=O)NC3CCCCC3)cc2C(=O)N([C@H](C)CO)C[C@@H]1C, C[C@@H]1CN([C@@H](C)CO)C(=O)c2cccc(NC(=O)Nc3ccc(C(F)(F)F)cc3)c2O[C@H]1CN(C)C(=O)Nc1ccc2c(c1)OCO2, C[C@H](CO)N1C[C@H](C)[C@@H](CN(C)C(=O)Nc2ccc(C(F)(F)F)cc2)Oc2c(NC(=O)C3CCCCC3)cccc2C1=O, COc1ccc(S(=O)(=O)Nc2ccc3c(c2)C(=O)N([C@H](C)CO)C[C@H](C)[C@H](CN(C)C(=O)Nc2c(C)noc2C)O3)cc1, COc1ccc(NC(=O)N(C)C[C@@H]2OCCCC[C@@H](C)Oc3ccc(NC(=O)NC(C)C)cc3C(=O)N([C@H](C)CO)C[C@@H]2C)cc1, C[C@@H]1CCCCO[C@@H](CN(C)C(=O)Nc2ccc3c(c2)OCO3)[C@@H](C)CN([C@@H](C)CO)C(=O)c2cc(NC(=O)Cc3ccccc3)ccc2O1, C[C@@H]1CN([C@@H](C)CO)C(=O)c2cc(NC(=O)Nc3cccc4ccccc34)ccc2O[C@@H]1CN(C)Cc1ccc(C(F)(F)F)cc1, CC(=O)N1[C@H](CO)[C@H](c2ccccc2)[C@H]1CNC(=O)CN1CCOCC1, NC[C@H]1O[C@H](O[C@H]2[C@H](O)[C@@H](O[C@H]3O[C@H](CO)[C@@H](O)[C@H](N)[C@H]3O)[C@H](N)C[C@@H]2N)[C@H](N)[C@@H](O)[C@@H]1O, CSc1ccc2c(c1)N(CCC1CCCCN1C)c1ccccc1S2.Cl (centres undefined), CCC(=O)Nc1ccc(Cl)cc1, Cc1noc(C)c1S(=O)(=O)Nc1ccc2c(c1)C(=O)N([C@H](C)CO)C[C@@H](C)[C@H](CN(C)Cc1ccc3c(c1)OCO3)O2, COc1ccc(CC(=O)c2ccc(O)cc2O)cc1, C[C@@H]1CN([C@@H](C)CO)C(=O)c2cccc(NS(C)(=O)=O)c2O[C@H]1CN(C)C(=O)Nc1ccc(F)cc1, Cn1cnc(CCNC(=O)C[C@H]2CC[C@H]3[C@@H](COC[C@H](O)CN3C(=O)Nc3ccc(C(F)(F)F)cc3)O2)c1, CC(C)NC(=O)N(C)C[C@H]1Oc2ccc(NC(=O)Nc3ccc4c(c3)OCO4)cc2CC(=O)N([C@@H](C)CO)C[C@H]1C, C[C@H]1CN([C@@H](C)CO)C(=O)c2cc(NS(C)(=O)=O)ccc2O[C@H]1CN(C)S(=O)(=O)c1ccccc1, CCOc1ccc(CO[C@@H]2O[C@H](CO)[C@@H](O)[C@H](O)[C@H]2NC(C)=O)cc1OC, O=C(N[C@@H](c1ccc(-c2ccccc2)cc1)c1cnccn1)C1CCN(Cc2ccc(Oc3ccccc3)cc2)CC1, C[C@H]1CCCCO[C@H](CN(C)C(=O)CCC(F)(F)F)[C@@H](C)CN([C@@H](C)CO)C(=O)c2cc(NC(=O)Cc3ccccc3)ccc2O1, COCC#Cc1cnc2c(c1)C(=O)N([C@H](C)CO)C[C@@H](C)[C@H](CN(C)C(=O)Nc1ccc(OC)cc1)O2, COc1cc(C)c(C(=O)Oc2cc(C)c(C(=O)O)c(O)c2)c(O)c1, CN(C)CC(=O)N[C@H]1CC[C@@H](CC(=O)O)O[C@H]1CO, COc1ccc(C)cc1S(=O)(=O)NCCO, C[C@H](O)C#Cc1ccc2c(c1)O[C@H](CN(C)C(=O)c1ccccc1)[C@@H](C)CN([C@H](C)CO)S2(=O)=O, C[C@@H]1CN([C@@H](C)CO)C(=O)Cc2cc(NS(=O)(=O)c3ccccc3)ccc2O[C@@H]1CN(C)Cc1ccc(-c2ccccc2)cc1, C[C@H]1CN([C@@H](C)CO)C(=O)c2cc(NC(=O)Nc3ccc(C(F)(F)F)cc3)ccc2O[C@@H]1CN(C)Cc1ccccc1, NCCn1cccn1, C[C@@H]1CN([C@@H](C)CO)C(=O)c2cccc(NS(=O)(=O)c3ccc(F)cc3)c2O[C@H]1CN(C)C(=O)Nc1ccc(C(F)(F)F)cc1, CO[C@@H](CN(C)C(=O)C1CCOCC1)[C@@H](C)CN(C(=O)Nc1ccc(C(F)(F)F)cc1)[C@@H](C)CO, COc1cccc(S(=O)(=O)N[C@@H]2CC[C@H](CC(=O)NC3CCC3)O[C@@H]2CO)c1, Cn1cnc(CCNC(=O)C[C@@H]2CC[C@H]3[C@@H](COC[C@H](O)CN3C(=O)Nc3ccc(C(F)(F)F)cc3)O2)c1, O=C(C[C@@H]1CC[C@H]2[C@@H](COC[C@H](O)CN2S(=O)(=O)c2ccc(Cl)cc2)O1)NCC1CCCCC1, C[C@H](CO)N1C[C@H](C)[C@@H](CN(C)Cc2ccc(Oc3ccccc3)cc2)Oc2ccc(NS(=O)(=O)c3cccs3)cc2C1=O, Cc1noc(C)c1NC(=O)Nc1ccc2c(c1)C(=O)N([C@@H](C)CO)C[C@@H](C)[C@@H](CN(C)Cc1ccc(C(=O)O)cc1)OCCCC[C@H](C)O2, COc1ccc(S(=O)(=O)Nc2ccc3c(c2)CC(=O)N([C@@H](C)CO)C[C@H](C)[C@H](CN(C)C(=O)Nc2c(C)noc2C)O3)cc1, C[C@@H]1CCCCO[C@H](CN(C)S(=O)(=O)c2ccccc2)[C@H](C)CN([C@H](C)CO)C(=O)c2cc(NC(=O)Nc3ccc(C(F)(F)F)cc3)ccc2O1, C[C@H](CO)N1C[C@H](C)[C@@H](CN(C)S(=O)(=O)c2cccs2)OCCCC[C@H](C)Oc2ccc(NC(=O)Nc3cccc4ccccc34)cc2C1=O, c1coc(CNc2nc[n+]3c4c2ncn4CC3)c1, COc1ccc2c3c(n(c2c1)C)[C@@H](CO)N(C[C@]13CN(C1)C(=O)CN(C)C)C(=O)CN(C)C, CCCNC(=O)N1C[C@H](O)COC[C@H]2O[C@@H](CC(=O)N3CCOCC3)CC[C@@H]21, NCC1OC(OC2C(CO)OC(OC3C(O)C(N)CC(N)C3OC3OC(CN)C(O)C(O)C3N)C2O)C(N)C(O)C1O.O=S(=O)(O)O.O=S(=O)(O)O.O=S(=O)(O)O (centres undefined)

Growth inhibition call, active:
CCN(CC)CCS(=O)(=O)[C@@H]1CCN2C(=O)c3coc(n3)CC(=O)C[C@H](O)/C=C(C)/C=C\CNC(=O)/C=C/[C@@H](C)[C@H](C(C)C)OC(=O)[C@@H]12, COc1cccc2c1C(=O)c1c(O)c3c(c(O)c1C2=O)C[C@@](O)(C(=O)CO)C[C@@H]3O[C@H]1C[C@H](N)[C@@H](O)[C@H](C)O1, O=C(N[C@@H](c1ccc(-c2ccccc2)cc1)c1cnccn1)C1CCN(CCOc2ccc(F)cc2)CC1, CON=C1CN(c2nc3c(cc2F)c(=O)c(C(=O)O)cn3C2CC2)CC1CN.CS(=O)(=O)O (centres undefined), C[C@@H]1CCCCO[C@@H](CN(C)C(=O)Nc2ccc(C(F)(F)F)cc2)[C@H](C)CN([C@@H](C)CO)C(=O)c2cc(NS(=O)(=O)c3cn(C)cn3)ccc2O1, CO/N=C(\C(=O)N[C@@H]1C(=O)N2C(C(=O)O)=C(C)CS[C@H]12)c1csc(N)n1, Cc1onc(-c2ccccc2)c1C(=O)NC1C(=O)N2C1SC(C)(C)C2C(=O)[O-].[Na+] (centres undefined), O=C(C[C@H]1CC[C@@H]2[C@H](COC[C@H](O)CN2C(=O)Nc2ccc(C(F)(F)F)cc2)O1)NCCc1ccncc1, O=C(C[C@@H]1CC[C@H]2[C@@H](COC[C@@H](O)CN2C(=O)Nc2ccc(Cl)c(Cl)c2)O1)NCc1ccncc1, C[C@H](CO)N1C[C@H](C)[C@H](CN(C)C(=O)Nc2ccc(C(F)(F)F)cc2)Oc2c(NC(=O)NC3CCCCC3)cccc2C1=O, CON=C(C(=O)N[C@@H]1C(=O)N2C(C(=O)O)=C(CSc3nc(=O)c(O)nn3C)CS[C@H]12)c1csc(N)n1, Cc1onc(-c2ccccc2Cl)c1C(=O)NC1C(=O)N2C1SC(C)(C)C2C(=O)[O-].[Na+] (centres undefined), CN1CCN(c2c(F)cc3c(=O)c(C(=O)O)cn4c3c2OCN4C)CC1
